Assay [1] in a line: BSK_SAg_PBMCCytotoxicity: PBMC Cytotoxicity Assessment in the BioMAP Diversity Plus: SAg Assay (AID 2283093).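 For AC50: PBMC superantigen activated with SEB plus TSST-1 one hour after compound addition.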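 Note: PBMC viability measured as Alamar Blue reduction fluorescence at 546/580 nm; fitted both ways against DMSO so a hit may be loss or gain of signal.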 Conditions: primary human HUVEC with PBMC. The procedure, abridged: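 Alamar Blue reduction (6 h, 546/580 nm) reports PBMC cytotoxicity after 90 h superantigen activation (SEB, TSST-1; 20 ng/mL final each) with 1 h compound pre-treatment. Gain or loss of signal fitted versus DMSO.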

Read-out in assay [2]: Interleukin-8 (IL8), CXCL8 (gene 3576)
Description: BSK_SAg_IL8: BioMAP Diversity Plus: SAg Assay for Interleukin-8 (IL8) Biomarker Activity (AID 2283094). Conditions: primary human HUVEC with PBMC; actives raise or lower the signal. The gist of the method:
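HUVEC/PBMC co-culture, 24 h post-dose; IL-8 by ELISA. Gain or loss of signal fitted bidirectionally vs DMSO baseline.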

Assay [3] in a line: BSK_SAg_Proliferation: Cell Proliferation Assessment in the BioMAP Diversity Plus: SAg Assay (AID 2283095).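 Note: relative cell number as total protein by SRB absorbance in sub-confluent culture.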 Conditions: primary human HUVEC with PBMC. The procedure, abridged:
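HUVEC/PBMC co-culture, 96-well. TCA-fixed (10%), 0.1% SRB stain, A560 at 96 h. Protein content used as viability readout; bidirectional fitting vs DMSO control.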

The nature of assay [4]: BSK_SAg_SRB: Viability Assessment in the BioMAP Diversity Plus: SAg Assay (AID 2283096).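 Note: cells read one day after compound addition; hits may be either gain or loss of signal compared with DMSO.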 Conditions: primary human HUVEC with PBMC. The gist of the method: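 This overt-cytotoxicity endpoint quantifies protein in human endothelial/PBMC co-cultures at 24 h using SRB absorbance (560 nm) after trichloroacetic acid fixation. Values reflect signal change from the DMSO negative control, fitted bidirectionally.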

Assay [5] concerns the target human CYP19A1, CYP19A1 (gene 1588) (UniProt P11511). Description: NVS_ADME_hCYP19A1: NovaScreen (NVS) CYP450-related Enzyme Activity (ADME) Assay for human CYP19A1 (AID 2283098; active = hit-call score of the fitted dose curve at least 0.9, where 1 is the maximum;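 for AC50: potency for inhibitors seen as loss of fluorescent enzyme signal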). The procedure, abridged:
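Compounds were first screened at 10 uM in duplicate against purified enzyme, with a fluorogenic substrate and fluorescence intensity detection after 0.5 h. Inhibition appears as reduced signal against acetonitrile control.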

The target of assay [6] is Cytochrome P450 2C18 (Homo sapiens) (UniProt P33260). Description: NVS_ADME_hCYP2C18: NovaScreen (NVS) CYP450-related Enzyme Activity (ADME) Assay for human CYP2C18 (AID 2283103). The procedure, abridged: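 Enzyme activity measured by fluorescence 0.5 h after compound addition, using recombinant CYP2C18 and a specific substrate. Actives from duplicate 10 uM screening were retested in concentration series (top 20 uM); acetonitrile served as negative baseline.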
Chain of Cytochrome P450 2C18 (Homo sapiens) (P33260 whole entry, looked up): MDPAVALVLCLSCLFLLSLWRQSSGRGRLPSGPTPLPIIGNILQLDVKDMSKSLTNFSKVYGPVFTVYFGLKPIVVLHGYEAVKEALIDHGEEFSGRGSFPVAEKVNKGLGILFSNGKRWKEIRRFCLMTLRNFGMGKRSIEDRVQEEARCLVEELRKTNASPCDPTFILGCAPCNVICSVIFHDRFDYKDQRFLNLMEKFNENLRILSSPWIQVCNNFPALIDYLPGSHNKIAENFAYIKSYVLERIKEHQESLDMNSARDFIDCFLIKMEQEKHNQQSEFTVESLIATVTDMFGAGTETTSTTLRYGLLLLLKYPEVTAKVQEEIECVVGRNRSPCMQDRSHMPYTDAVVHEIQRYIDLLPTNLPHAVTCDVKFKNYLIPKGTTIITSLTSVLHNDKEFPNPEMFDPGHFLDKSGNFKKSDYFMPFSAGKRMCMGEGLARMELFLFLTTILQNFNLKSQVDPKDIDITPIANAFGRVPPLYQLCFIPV

In assay [7] the target is human CYP2C8, CYP2C8 (gene 1558) (UniProt P10632). Description: NVS_ADME_hCYP2C8: NovaScreen (NVS) CYP450-related Enzyme Activity (ADME) Assay for human CYP2C8 (AID 2283104). The procedure, abridged: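 Fluorescence readout of substrate turnover by recombinant CYP2C8 after 0.5 h, baseline acetonitrile. Single-concentration duplicate screen at 10 uM preceded singleton concentration series (max 20 uM) for compounds passing the inhibition threshold.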
Chain of human CYP2C8, CYP2C8 (gene 1558) (P10632 whole entry, looked up): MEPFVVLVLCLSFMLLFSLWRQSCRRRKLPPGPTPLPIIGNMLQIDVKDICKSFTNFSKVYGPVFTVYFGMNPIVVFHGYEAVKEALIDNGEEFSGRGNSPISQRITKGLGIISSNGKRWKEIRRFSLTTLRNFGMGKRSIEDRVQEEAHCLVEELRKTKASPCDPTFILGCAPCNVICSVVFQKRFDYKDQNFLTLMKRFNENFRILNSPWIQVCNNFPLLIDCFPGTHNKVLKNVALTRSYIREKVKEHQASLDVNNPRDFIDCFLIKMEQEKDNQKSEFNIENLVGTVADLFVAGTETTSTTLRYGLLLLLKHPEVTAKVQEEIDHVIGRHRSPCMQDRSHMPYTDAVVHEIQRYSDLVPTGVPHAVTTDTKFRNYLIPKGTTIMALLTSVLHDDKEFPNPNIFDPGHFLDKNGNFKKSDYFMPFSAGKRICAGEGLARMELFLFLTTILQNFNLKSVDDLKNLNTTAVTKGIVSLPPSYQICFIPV

Assay [8] deals with Cytochrome P450 3A4 (Homo sapiens) (UniProt P08684). Description: NVS_ADME_hCYP3A4: NovaScreen (NVS) CYP450-related Enzyme Activity (ADME) Assay for human CYP3A4 (AID 2283110; active = hit-call score of the fitted dose curve at least 0.9, where 1 is the maximum). The gist of the method: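 Activity is derived from decreased fluorescence intensity relative to acetonitrile, measured 0.33 hour after dosing insect-cell-expressed CYP3A4 in a cell-free format. Screening used 10 uM in duplicate before concentration-response follow-up.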
Chain of Cytochrome P450 3A4 (Homo sapiens) (P08684 whole entry, looked up): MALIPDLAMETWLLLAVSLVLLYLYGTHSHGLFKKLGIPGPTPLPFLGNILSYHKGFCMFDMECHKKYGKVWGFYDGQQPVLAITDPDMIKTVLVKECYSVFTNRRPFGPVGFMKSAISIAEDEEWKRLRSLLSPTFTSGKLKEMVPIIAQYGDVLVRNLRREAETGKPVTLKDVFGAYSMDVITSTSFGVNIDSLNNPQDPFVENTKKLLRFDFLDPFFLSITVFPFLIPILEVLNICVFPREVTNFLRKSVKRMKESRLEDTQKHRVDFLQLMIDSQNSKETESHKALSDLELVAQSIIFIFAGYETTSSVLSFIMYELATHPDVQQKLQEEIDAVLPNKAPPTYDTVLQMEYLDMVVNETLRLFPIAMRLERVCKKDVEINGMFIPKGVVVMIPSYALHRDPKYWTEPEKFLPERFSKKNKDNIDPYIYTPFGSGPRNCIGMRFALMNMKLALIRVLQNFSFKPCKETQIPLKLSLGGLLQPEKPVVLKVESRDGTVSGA

The target of assay [9] is rat CYP2A2, Cyp2a2 (gene 24895) (UniProt P15149). Description: NVS_ADME_rCYP2A2: NovaScreen (NVS) CYP450-related Enzyme Activity (ADME) Assay for rat CYP2A2 (AID 2283116; active = hit-call score of the fitted dose curve at least 0.9, where 1 is the maximum). The procedure, abridged:
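Compounds first tested in duplicate at 10 uM, then in singleton concentration series up to 20 uM when over threshold. Activity of the recombinant enzyme read by fluorescence at 0.2 h, normalised to acetonitrile vehicle.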

Read-out in assay [10]: Monokine induced gamma interferon (MIG), CXCL9 (gene 4283)
As to the kind of experiment: BSK_SAg_MIG: BioMAP Diversity Plus: SAg Assay for Monokine induced gamma interferon (MIG) Biomarker Activity (AID 2283092). Conditions: primary human HUVEC with PBMC; actives raise or lower the signal. The gist of the method:
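ELISA readout of MIG/CXCL9; primary human umbilical vein endothelial cells co-cultured with peripheral blood mononuclear cells; 24 h post-dose; gain/loss fit vs DMSO baseline.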

Assay [11] concerns the target human CYP4F12, CYP4F12 (gene 66002) (UniProt Q9HCS2). As to the kind of experiment: NVS_ADME_hCYP4F12: NovaScreen (NVS) CYP450-related Enzyme Activity (ADME) Assay for human CYP4F12 (AID 2283111; active = hit-call score of the fitted dose curve at least 0.9, where 1 is the maximum). The gist of the method:
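Recombinant enzyme with a fluorescent substrate, signal read at 0.5 h post-dose; activity loss analysed relative to acetonitrile. Compounds first run in duplicate at 10 uM, with follow-up concentration-response testing of actives.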

For assay [12], the target named is human CYP2B6, CYP2B6 (gene 1555) (UniProt P20813). Description: NVS_ADME_hCYP2B6: NovaScreen (NVS) CYP450-related Enzyme Activity (ADME) Assay for human CYP2B6 (AID 2283101; active = hit-call score of the fitted dose curve at least 0.9, where 1 is the maximum). The gist of the method:
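Fluorescence-based enzyme activity of recombinant human CYP2B6, measured 1 h post-dose against acetonitrile vehicle baseline. Screened at a single concentration of 10 uM in duplicate before concentration-response follow-up.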

Assay [13] addresses human CYP1A1, CYP1A1 (gene 1543) (UniProt P04798). As to the kind of experiment: NVS_ADME_hCYP1A1: NovaScreen (NVS) CYP450-related Enzyme Activity (ADME) Assay for human CYP1A1 (AID 2283100; active = hit-call score of the fitted dose curve at least 0.9, where 1 is the maximum). The gist of the method: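 Read-out: fluorescence intensity from enzymatic turnover of substrate by recombinant CYP1A1, loss of signal indicating inhibition. Incubation 1 h post-dose. Primary single-point 10 uM in duplicate; actives rerun singly with top concentration 20 uM.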

The target in assay [14] is human CYP2J2, CYP2J2 (gene 1573) (UniProt P51589). Description: NVS_ADME_hCYP2J2: NovaScreen (NVS) CYP450-related Enzyme Activity (ADME) Assay for human CYP2J2 (AID 2283106; active = hit-call score of the fitted dose curve at least 0.9, where 1 is the maximum). The procedure, abridged:
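Chemicals were first tested at 10 uM in duplicate, and hits meeting criteria such as 30% inhibition were run in singleton concentration series with a 20 uM top concentration. Enzyme activity of recombinant CYP2J2 was measured by fluorescence after 1 h, relative to acetonitrile.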

Assay [15] has as its target human CYP2C9, CYP2C9 (gene 1559) (UniProt P11712). Description: NVS_ADME_hCYP2C9: NovaScreen (NVS) CYP450-related Enzyme Activity (ADME) Assay for human CYP2C9 (AID 2283108; active = hit-call score of the fitted dose curve at least 0.9, where 1 is the maximum). The gist of the method: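 Cell-free assay of recombinant human CYP2C9 produced in Sf9 cells, with enzyme activity read by fluorescence intensity 0.75 h after compound addition. Loss of signal versus an acetonitrile negative control indicates inhibition. Primary screen used 10 uM in duplicate; actives were retested in concentration series.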

The target of assay [16] is rat CYP2A1, Cyp2a1 (gene 24894) (UniProt P11711). Description: NVS_ADME_rCYP2A1: NovaScreen (NVS) CYP450-related Enzyme Activity (ADME) Assay for rat CYP2A1 (AID 2283114). The gist of the method:
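Cell-free fluorescence enzyme-activity read on recombinant rat CYP2A1, taken 0.75 h post-dosing. Compounds were screened in duplicate at 10 uM, then hits tested in concentration series (max 20 uM); inhibition scored relative to acetonitrile baseline.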

The values below come from PubChem BioAssay (EPA / NIEHS).

Inconclusive results are not listed. Some compounds were tested as several samples or in several runs, with calls that do not always agree. The source made the active and inactive calls. Rule for the calls, unless noted: active = hit-call score of the fitted dose curve at least 0.9, where 1 is the maximum; inactive = score below 0.9.

Chain of human CYP19A1, CYP19A1 (gene 1588) (P11511 whole entry, looked up): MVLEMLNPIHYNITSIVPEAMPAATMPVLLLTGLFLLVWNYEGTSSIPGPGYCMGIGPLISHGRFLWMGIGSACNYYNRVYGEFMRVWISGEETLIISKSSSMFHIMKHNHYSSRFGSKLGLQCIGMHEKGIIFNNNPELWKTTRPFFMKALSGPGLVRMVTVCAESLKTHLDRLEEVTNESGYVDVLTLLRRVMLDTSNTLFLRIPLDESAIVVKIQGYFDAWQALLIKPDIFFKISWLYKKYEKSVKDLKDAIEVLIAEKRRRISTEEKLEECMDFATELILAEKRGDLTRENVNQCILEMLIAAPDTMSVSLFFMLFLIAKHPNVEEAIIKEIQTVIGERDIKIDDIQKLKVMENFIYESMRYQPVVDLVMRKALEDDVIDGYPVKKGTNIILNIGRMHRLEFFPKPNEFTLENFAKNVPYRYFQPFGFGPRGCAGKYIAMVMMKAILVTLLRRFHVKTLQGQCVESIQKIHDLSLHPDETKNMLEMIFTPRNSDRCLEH
Chain of rat CYP2A2, Cyp2a2 (gene 24895) (P15149 whole entry, looked up): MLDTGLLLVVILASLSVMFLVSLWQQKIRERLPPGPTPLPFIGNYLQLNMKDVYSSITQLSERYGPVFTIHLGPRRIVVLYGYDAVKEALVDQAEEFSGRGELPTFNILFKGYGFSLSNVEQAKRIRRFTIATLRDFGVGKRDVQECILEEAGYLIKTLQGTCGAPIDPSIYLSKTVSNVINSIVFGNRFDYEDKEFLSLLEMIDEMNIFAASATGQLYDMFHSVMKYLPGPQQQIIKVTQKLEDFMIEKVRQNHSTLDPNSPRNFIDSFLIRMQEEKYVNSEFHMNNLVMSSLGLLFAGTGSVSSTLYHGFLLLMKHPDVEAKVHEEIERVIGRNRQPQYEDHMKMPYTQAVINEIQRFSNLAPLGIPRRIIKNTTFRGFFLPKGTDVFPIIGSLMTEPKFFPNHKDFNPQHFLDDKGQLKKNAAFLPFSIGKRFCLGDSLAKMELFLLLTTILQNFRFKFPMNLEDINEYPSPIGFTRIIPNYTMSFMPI
Chain of human CYP2B6, CYP2B6 (gene 1555) (P20813 whole entry, looked up): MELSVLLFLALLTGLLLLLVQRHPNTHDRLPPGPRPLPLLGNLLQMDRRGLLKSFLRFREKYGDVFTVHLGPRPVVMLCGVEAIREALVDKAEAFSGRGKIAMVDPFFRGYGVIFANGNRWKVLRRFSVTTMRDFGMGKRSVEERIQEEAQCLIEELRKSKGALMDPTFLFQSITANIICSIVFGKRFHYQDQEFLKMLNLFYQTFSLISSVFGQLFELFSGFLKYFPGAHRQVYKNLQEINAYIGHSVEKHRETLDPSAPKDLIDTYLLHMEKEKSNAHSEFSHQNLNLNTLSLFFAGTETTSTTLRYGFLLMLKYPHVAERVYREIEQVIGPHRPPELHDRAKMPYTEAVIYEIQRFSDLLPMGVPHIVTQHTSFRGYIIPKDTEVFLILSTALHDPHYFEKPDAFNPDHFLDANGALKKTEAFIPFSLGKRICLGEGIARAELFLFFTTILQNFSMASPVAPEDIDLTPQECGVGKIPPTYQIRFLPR
Chain of human CYP4F12, CYP4F12 (gene 66002) (Q9HCS2 whole entry, looked up): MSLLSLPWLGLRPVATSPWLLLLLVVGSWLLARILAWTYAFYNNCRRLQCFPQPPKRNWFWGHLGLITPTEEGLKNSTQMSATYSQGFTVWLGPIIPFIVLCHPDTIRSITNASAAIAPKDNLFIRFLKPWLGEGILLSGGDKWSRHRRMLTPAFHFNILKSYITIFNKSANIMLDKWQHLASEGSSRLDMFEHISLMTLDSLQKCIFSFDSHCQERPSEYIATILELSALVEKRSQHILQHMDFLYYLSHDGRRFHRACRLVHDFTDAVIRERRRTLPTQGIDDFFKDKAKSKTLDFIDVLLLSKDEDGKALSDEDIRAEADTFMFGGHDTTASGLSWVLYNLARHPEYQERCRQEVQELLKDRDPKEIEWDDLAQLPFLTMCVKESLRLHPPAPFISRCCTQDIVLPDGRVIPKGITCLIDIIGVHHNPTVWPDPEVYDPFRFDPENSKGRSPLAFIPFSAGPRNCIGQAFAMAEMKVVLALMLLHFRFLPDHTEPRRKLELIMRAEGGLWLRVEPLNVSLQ
Chain of rat CYP2A1, Cyp2a1 (gene 24894) (P11711 whole entry, looked up): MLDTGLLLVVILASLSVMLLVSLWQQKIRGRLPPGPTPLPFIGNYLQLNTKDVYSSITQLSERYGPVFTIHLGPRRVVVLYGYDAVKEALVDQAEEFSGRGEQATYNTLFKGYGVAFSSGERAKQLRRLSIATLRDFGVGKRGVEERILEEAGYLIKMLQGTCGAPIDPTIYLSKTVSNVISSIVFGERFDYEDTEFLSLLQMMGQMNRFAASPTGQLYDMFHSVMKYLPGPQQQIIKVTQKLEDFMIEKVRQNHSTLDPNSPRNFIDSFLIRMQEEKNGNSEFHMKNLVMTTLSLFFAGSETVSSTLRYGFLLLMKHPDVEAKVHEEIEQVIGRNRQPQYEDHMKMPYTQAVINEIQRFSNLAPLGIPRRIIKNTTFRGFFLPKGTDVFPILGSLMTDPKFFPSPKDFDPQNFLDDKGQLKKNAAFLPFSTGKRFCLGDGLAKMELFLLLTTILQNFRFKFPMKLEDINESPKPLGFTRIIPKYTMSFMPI
Chain of human CYP2C9, CYP2C9 (gene 1559) (P11712 whole entry, looked up): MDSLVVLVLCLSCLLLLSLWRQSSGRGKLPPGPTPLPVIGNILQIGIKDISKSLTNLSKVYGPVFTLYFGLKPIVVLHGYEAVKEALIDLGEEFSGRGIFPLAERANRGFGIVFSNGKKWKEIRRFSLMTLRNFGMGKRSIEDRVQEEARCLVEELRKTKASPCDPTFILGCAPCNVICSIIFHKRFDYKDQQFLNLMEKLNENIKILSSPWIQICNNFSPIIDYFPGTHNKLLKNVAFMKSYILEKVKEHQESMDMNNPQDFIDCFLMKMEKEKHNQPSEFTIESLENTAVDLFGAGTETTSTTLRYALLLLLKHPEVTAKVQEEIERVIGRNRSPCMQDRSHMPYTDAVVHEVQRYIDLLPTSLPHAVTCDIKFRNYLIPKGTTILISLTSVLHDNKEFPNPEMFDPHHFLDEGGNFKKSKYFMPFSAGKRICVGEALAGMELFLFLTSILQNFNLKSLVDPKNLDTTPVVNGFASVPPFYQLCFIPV
Chain of human CYP1A1, CYP1A1 (gene 1543) (P04798 whole entry, looked up): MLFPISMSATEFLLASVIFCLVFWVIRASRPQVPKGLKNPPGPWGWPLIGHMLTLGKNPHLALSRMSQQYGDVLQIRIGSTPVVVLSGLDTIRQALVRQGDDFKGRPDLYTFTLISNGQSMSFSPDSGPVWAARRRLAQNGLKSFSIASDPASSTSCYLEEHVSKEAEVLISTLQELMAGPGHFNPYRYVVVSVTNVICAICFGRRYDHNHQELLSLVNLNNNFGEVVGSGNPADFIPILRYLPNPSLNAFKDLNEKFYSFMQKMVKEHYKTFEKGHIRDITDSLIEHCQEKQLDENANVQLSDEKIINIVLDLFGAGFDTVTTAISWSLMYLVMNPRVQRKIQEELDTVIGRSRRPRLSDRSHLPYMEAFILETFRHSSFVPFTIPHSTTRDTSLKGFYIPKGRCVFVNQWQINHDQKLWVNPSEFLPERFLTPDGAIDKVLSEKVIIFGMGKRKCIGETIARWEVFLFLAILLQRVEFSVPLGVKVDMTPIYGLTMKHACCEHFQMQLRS

As to `O=S(=O)(O)C(F)(F)C(F)(F)C(F)(F)C(F)(F)C(F)(F)C(F)(F)C(F)(F)C(F)(F)F`, the result in assay [1], in [2], in [3], in assay [4], in assay [5] and in assay [8] was inactive. Further, the outcome in assay [9] was inactive. In addition, the figures for the AC50 in assay [5], in [6] and in assay [7] were 5.35 µM (active), 0.875 µM (active) and 4.04 µM (active), respectively.

`ClC1C(Cl)C(Cl)C(Cl)C(Cl)C1Cl` (configuration not stated): the outcome in assay [10], in assay [1], in assay [2], in assay [3] and in [4] was inactive. Moreover, in assay [11], the AC50 is 17.3 µM (active).

As for `O=S1OCC2C(CO1)C1(Cl)C(Cl)=C(Cl)C2(Cl)C1(Cl)Cl` (configuration not stated), the AC50 is 34.4 µM (active) in assay [10]; 16.1 µM (active) in assay [1]; 36.6 µM (active) in assay [2]; 29 µM (active) in [4]; 4.85 µM (active) in [12]. The molecule was classed as inactive in assay [5].

`CC(C)OC(=O)Nc1cccc(Cl)c1`: the result in [1], in assay [2] and in assay [3] was inactive. Further, the AC50 in assay [4] was 1.76 µM (active).

For the molecule `C[C@H]1[C@H](c2ccc(Cl)cc2)SC(=O)N1C(=O)NC1CCCCC1`, the outcome in [1] was inactive. Further, the AC50 in assay [2] is 13.6 µM (active); in assay [3], 18.1 µM (active); in [4], 9.32 µM (active).

Regarding `N#CN`, the result in [10], in assay [1], in assay [2] and in assay [4] was inactive.

Consider `CC(C)(C)C(O)/C(=C\c1ccc(Cl)cc1Cl)n1cncn1` (configuration not stated), for which the result in assay [1] was inactive. Further, the AC50 is 32.2 µM (active) in assay [2]; 29.2 µM (active) in assay [3]; 29.9 µM (active) in assay [4]; 4.73 µM (active) in assay [5]; 0.705 µM (active) in [13]; 0.974 µM (active) in assay [12]. Moreover, the concentration at half-maximal activity (AC50) in assay [6] was 0.0386 µM (active); in [14] it was 2.21 µM (active); in assay [15], 0.721 µM (active); in [8] it was 1.2 µM (active); in [16], 0.477 µM (active); in assay [9], 0.0195 µM (active).

For `O=[N+]([O-])/N=C1\NCCN1Cc1ccc(Cl)nc1`, the result in assay [1], in [2], in [3], in assay [4] and in assay [5] was inactive.

Take `CNC(=O)Oc1ccccc1OC(C)C`: the outcome in assay [1], in assay [2] and in [4] was inactive.

With `CCC(C)(C)C(=O)OC1=C(c2ccc(Cl)cc2Cl)C(=O)OC12CCCCC2`, the AC50 in [1] was 26.5 µM (active); in assay [2], 4.73 µM (active); in [3], 12.3 µM (active); in [4] it was 32.8 µM (active).

Take `CCOc1nc(NC)nc(NC(=O)NS(=O)(=O)c2ccccc2C(=O)OC)n1`: the outcome in [10], in assay [1], in assay [2] and in assay [4] was inactive.

Consider `Clc1ccccc1-c1nnc(-c2ccccc2Cl)nn1`, for which the result in assay [10], in assay [1], in [2] and in [4] was inactive.

A word on the AC50: it is the concentration giving half of the maximal activity seen.
